Shown are actives, neighbours in structure and some others; about 19% of the full set was active somewhere.
ELG1 repair inh = blocks ELG1-dependent DNA repair in HEK293T cells | HEK293T ELG1-luciferase reporter, luminescence, 16 h; DNA damage induced by 5-fluorouridine | 2.3% of 330,000 active | Potency, µM (doses to about 46.1 µM), for the others: at the top dose activity change, negative = inhibition, usual class: inhibitors; also: potency is read from the fitted curve at half-maximal effect; nearly all actives have a fitted effect of over 55% in size
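Overnight (16 hr) co-exposure of 2,000 cells/well to 5-fluorouridine and compound at 37 °C preceded detection. Luciferase was quantified via ONE-Glo luminescence; loss of signal denotes inhibition.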
HT1080 IDH1KD tx = toxicity to HT-1080 IDH1 knockdown cells (counter line). HT-1080 IDH1 knockdown viability, ATP luminescence, 48 h. Potency, µM (titrated, usually from 46.1 µM), inactives show at the top dose activity, negative = toxicity, hits mostly cytotoxic. 2% of 360,000 active. AID 686971;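 also: potency is read from the fitted curve at half-maximal effect; 0% = DMSO wells and -100% = cell-free medium wells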
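Knockdown cells (IDH1KD HT-1080) received compounds 2 h after plating at 750 cells/well and were kept 48 h at 37 °C in 5% FBS RPMI. A CellTiter-Glo luminescence read gave % activity for curve fitting.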
IL1B secr inh = inhibitors of inflammasome signaling (IL-1 beta secretion); THP-1 LPS/ATP IL-1B secretion, AlphaLISA, 16 h; active compounds read low; activity change, % at 57.5 µM; 4.7% of 360,000 active; AID 743279; in the data active = activity change below about -50%; inconclusive = mostly about -30% to -49%
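Secreted IL-1B measured by AlphaLISA bead assay after 16 h compound exposure of THP-1 cells; compounds (final up to 57.5 uM) added 1 h before LPS (250 ng/mL) and ATP (1.25 mM) stimulation; lower signal means less secretion.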
TDP1 cell noCPT = qHTS for Inhibitors of human tyrosyl-DNA phosphodiesterase 1 (TDP1): qHTS in cells in absence of CPT. 15% of 420,000 active. DT40 Tdp1-/- hTDP1 cells, no CPT, ATP luminescence, 48 h. AID 686978, 2013. Potency, µM (top dose mostly 46.2 µM), without a hit: at the top dose activity change, negative = growth inhibition, usual class: inhibitors; also: potency is read from the fitted curve at half-maximal effect; nearly all actives have a fitted effect of over 55% in size
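Growth kinetics read by CellTiter-Glo luminescence after ≥48 hr at 37 °C. Cells: DT40 Tdp1-/- stably carrying human TDP1, 400 per well, compound exposure in the absence of CPT (DMSO vehicle).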
HT1080NT lethal = kills 2HG-producing HT-1080-NT fibrosarcoma cells. Potency, µM (top dose mostly 46.1 µM), for inactives: top-dose activity, negative = less viability, hits mostly cytotoxic. 1.6% of 360,000 active. HT-1080-NT fibrosarcoma viability, CellTiter-Glo ATP luminescence, 48 h. AID 686970;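 also: NT is the 2HG producing partner of a matched IDH1 knockdown line; potency is read from the fitted curve at half-maximal effect; 0% = DMSO-treated cells and -100% = media-only wells without cells; nearly all actives have a fitted effect of over 55% in size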
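Luminescent CellTiter-Glo readout after 48 hours of compound exposure at 37 degrees C defined viability of HT-1080-NT cells. Activity was normalized to DMSO wells and cell-free media wells; concentration-response curves were fitted and assigned curve classes.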
TDP1 cell CPT = DT40-hTDP1 cell growth loss with CPT. chicken DT40 Tdp1-/-;hTDP1 cells + 20 nM CPT, ATP luminescence, 48 h. Potency, µM (top dose mostly 46.2 µM), inactives show at the top dose activity change, negative = growth inhibition, most hits filed as inhibitors. 12% of 420,000 active. AID 686979; also: potency is read from the fitted curve at half-maximal effect; nearly all actives have a fitted effect of over 55% in size
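Chicken DT40 Tdp1-/- cells stably complemented with human TDP1 were seeded at 400 cells/well in medium containing 20 nM camptothecin, exposed to pin-transferred compounds, and grown at 37 °C for at least 48 hr. Viability was read as ATP luminescence.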
An asterisk follows results filed as active; ? = inconclusive; . = no result given. Unless noted, calls follow the shape of the dose curve; as a rule, active = well fitted curve in the direction sought with a large enough effect; inconclusive = small, poorly fitted or top-dose-only effect, or another doubt; inactive = no such curve, though single readings can be large; an effect the other way counts as inactive or inconclusive. Unless noted, % is scaled to controls: 0 for no effect and ±100 for the full control effect.

SMILES	ELG1 repair inh	HT1080 IDH1KD tx	IL1B secr inh	TDP1 cell noCPT	HT1080NT lethal	TDP1 cell CPT
COc1cccc(NC(=O)c2nnn(Cc3cccc(C(F)(F)F)c3)c2N)c1	.	.	.	-12%	.	?
COC(=O)CC1[C@@]2(C)C[C@]34OC5(C)OC6(C7CC(=O)OC(c8ccoc8)[C@]7(C)CCC6(O5)[C@]13C)C(OC(C)=O)[C@]4(OC(C)=O)C2OC(C)=O (some centres undefined)	.	.	.	1%	.	-3%
CC(=O)Nc1cccc(C(=O)/C=C/c2ccco2)c1	?	1%	-71*	?	12%	?
Cc1ccc(NC(=O)c2cccc3c2C(=O)N(C2CCCCC2)C3)c(Cl)c1	-2%	4%	.	-29%	-3%	18µM*
COc1ccc(-c2csc(N(CCCN(C)C)C(=O)c3ccc(Br)cc3)n2)cc1	9%	21µM*	-76*	21µM*	21µM*	21µM*
CN(C)c1ccc(/C=C2/NC(=O)NC2=O)cc1	?	2%	-7	?	-2%	-18%
Cc1c(C(=O)N(C)Cc2ccc(F)cc2)sc(=O)n1Cc1ccccc1C#N	.	-13%	1	16µM*	6%	23µM*
Cc1ccc(S(=O)(=O)Nc2cccc(C(=O)NCC3CCCO3)c2)cc1F (centres undefined)	-9%	-26%	14	?	1%	?
CN1C(=O)C2(SCC(=O)N2c2ccc(Cl)cc2)c2ccccc21 (centres undefined)	.	.	.	?	.	-28%
COc1ccccc1N1C(N)=NC(N)=NC1(C)C	-10%	-7%	24	?	1%	-10%
O=C(/C(=C/c1cccnc1)n1ccnc1)c1ccc(Cl)cc1Cl	0%	-8%	?	15µM*	5%	16µM*
O=C1[C@H](Cc2ccccc2)NCC=CC[C@H](c2ccco2)N1Cc1ccccc1	.	-3%	-11	?	-15%	21µM*
N#CCC(=O)Nc1ncc(Cc2ccccc2Cl)s1	-3%	-30%	-6	-20%	-7%	-11%
COc1cccc(C(O)c2nc3ccccc3n2C(C)C)c1 (centres undefined)	10%	3%	?	-19%	4%	-10%
Nc1cnn(Cc2ccccc2F)c1	-10%	?	16	21µM*	?	?
CCOc1cc(N2CCOCC2)c(OCC)cc1NC(=O)CN1CCC(Cc2ccccc2)CC1	?	0%	?	?	-1%	23µM*
C[C@@H]1[C@@H](Sc2ccccc2)CC(=O)O[C@@H]1c1ccc(-c2ccccc2)cc1	.	?	-102*	7.3µM*	?	8.2µM*
O=C(C[C@H]1C/C=C\CC[C@H](Cc2ccc(F)cc2)C(=O)O[C@H](c2ccccc2)CNC1=O)N[C@H](CO)Cc1ccccc1	10µM*	?	0	13µM*	?	13µM*
CCOC(=O)c1c(C)c(C(=O)NCCc2ccc(OC)cc2)c(C)n1C	.	.	.	-16%	.	12%
CCCCNC(=O)C1(C)CCCCCN1Cc1cc2ccccc2o1 (centres undefined)	.	?	-26	?	?	18µM*
COc1ccc(C)cc1NC(=O)c1oc2ccc(S(=O)(=O)N3CCCCC3)cc2c1C	.	.	.	-9%	.	-4%
COC(=O)C1Cc2ccccc2CN1C(=O)CCl (centres undefined)	?	15µM*	-97*	15µM*	8.2µM*	15µM*
COc1cc2cc(CN(CCCN3CCOCC3)Cc3nnnn3Cc3ccccc3)c(=O)[nH]c2cc1OC	5%	-13%	-1	-5%	-1%	-2%
Cc1cc(C)cc(Nc2cc(-c3ccccc3)nc(C)n2)c1	.	.	.	8.2µM*	.	9.2µM*
CCC(C)NC(=O)c1cc2c(Cl)nc3ccc(C)cc3c2s1 (centres undefined)	.	.	.	?	.	-18%
SMILES	ELG1 repair inh	HT1080 IDH1KD tx	IL1B secr inh	TDP1 cell noCPT	HT1080NT lethal	TDP1 cell CPT
Cc1nc2ccc(Br)cc2c(=O)n1Cc1cccs1	.	-3%	0	-17%	10%	4%
O=C(/C=C(/c1ccc(Cl)cc1)n1cncn1)c1ccccc1	7%	-10%	-58*	?	-7%	?
Cc1nnc(C(C)C)n1C1C[C@H]2CC[C@@H](C1)N2CC[C@H](NC(=O)C1CCC(F)(F)CC1)c1ccccc1 (some centres undefined)	.	.	.	-9%	.	-4%
CCCCNC(=O)CCC(=O)N1CCN(C(c2ccccc2)c2ccccc2)CC1	-19%	9%	36	-4%	-3%	-17%
CC[C@]1(C(=O)OC)[C@H]2C(=O)N(C)C(=O)[C@H]2[C@H]2CN=C(SCc3ccc(Cl)cc3)N21	9%	4%	0	?	-2%	?
CC(=O)Nc1ccc(C(=O)/C=C/c2ccco2)cc1	?	0%	-7	?	1%	21µM*
COc1cc(C(=O)Nc2cccc(NC(=O)c3cccs3)c2)cc(OC)c1OC	8.2µM*	0%	-27	21µM*	-3%	21µM*
NCCC(O)C(=O)NC1C[C@@H](N)[C@H](O[C@@H]2OC(CN)C(O)C(O)C2O)C(O)[C@H]1O[C@H]1OC(CO)C(O)C(N)C1O (some centres undefined)	.	.	.	-9%	.	-8%
COCCn1c(=O)c(-c2cccs2)nc2cnc(N(C)C)nc21	.	.	.	3%	.	6%
CCN(CC)c1ccc(N=Cc2ccc(N(CC)CC)cc2O)cc1	-19%	1%	29	?	-2%	?
COC(=O)[C@@]1(Sc2ccc(C)cc2)CC(=O)N(C(=O)CCc2ccccc2)[C@@H]1c1ccccc1	.	-12%	8	?	0%	?
O=C(C[C@@H]1C/C=C/CC[C@@H](Cc2ccc(F)cc2)C(=O)OCCNC1=O)N[C@H](CO)Cc1ccccc1	-17%	1%	18	?	-3%	?
COc1ccc(CNC(=O)C2CCC(=O)N(C3CCCCCC3)C2)c(OC)c1 (centres undefined)	.	7%	12	8.2µM*	1%	16µM*
O=C(Nc1ccc(Cl)c(C(F)(F)F)c1)[C@@H]1CC=C[C@@H]2CCN(C3CCCCC3)C(=O)[C@@H]21	.	17%	30	16µM*	7%	?
CC1CC2=C(NC(=S)NC2c2ccc(F)cc2)/C(=C/c2ccc(F)cc2)C1 (centres undefined)	7%	?	-20	?	10µM*	?

Compound activity as filed in PubChem BioAssay.
